ELG1 genotoxic: inducers of genotoxicity in HEK293T ELG1-luciferase cells. HEK293T ELG1-luciferase reporter, luminescence, 16 h. Potency, µM (top dose mostly 46 µM), inactives show at the top dose activity change, positive = activation, most hits filed as activators. hit rate 1.3% among 330,000. AID 504466; also: % of control where 0% means no effect; nearly all actives have a fitted effect of over 60% in size
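16 hr compound incubation (37 °C, 5% CO2) of HEK293T cells carrying luciferase-tagged ELG1; luciferase then measured by ONE-Glo luminescence after 30 min at RT.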
SMN2 splice enh: enhancers of SMN2 splice variant expression | AID 1458 | hit rate 2.8% among 210,000 | Potency, µM (series often up to 46.1 µM), inactives show at the top dose activity change, positive = activation, most hits filed as activators | HEK293 SMN2-luciferase splicing reporter, luminescence, 30-36 h; also: % of control where 0% means no effect; nearly all actives have a fitted effect of over 55% in size
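HEK293 cells carry an SMN2 minigene-luciferase reporter in which exon 7 inclusion puts luciferase in frame. Cells were seeded at 2000 cells/well, attached for 10-12 hours, then exposed to compounds for 30-36 hours at 37C before ONE-Glo luminescence.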
FLuc modulator: inhibits or activates purified firefly luciferase, miR-21 counter-screen. AID 588342. P08659. hit rate 6.9% among 360,000. Potency, µM (series often up to 57.5 µM), inactives show top-dose activity change, negative = inhibition, hits mostly inhibitors. purified FLuc, Km substrates, luminescence inhibition;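 also: plate controls were vehicle for no effect and reference inhibitor for full effect; nearly all actives have a fitted effect of over 55% in size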
Target sequence (P08659 whole entry, looked up): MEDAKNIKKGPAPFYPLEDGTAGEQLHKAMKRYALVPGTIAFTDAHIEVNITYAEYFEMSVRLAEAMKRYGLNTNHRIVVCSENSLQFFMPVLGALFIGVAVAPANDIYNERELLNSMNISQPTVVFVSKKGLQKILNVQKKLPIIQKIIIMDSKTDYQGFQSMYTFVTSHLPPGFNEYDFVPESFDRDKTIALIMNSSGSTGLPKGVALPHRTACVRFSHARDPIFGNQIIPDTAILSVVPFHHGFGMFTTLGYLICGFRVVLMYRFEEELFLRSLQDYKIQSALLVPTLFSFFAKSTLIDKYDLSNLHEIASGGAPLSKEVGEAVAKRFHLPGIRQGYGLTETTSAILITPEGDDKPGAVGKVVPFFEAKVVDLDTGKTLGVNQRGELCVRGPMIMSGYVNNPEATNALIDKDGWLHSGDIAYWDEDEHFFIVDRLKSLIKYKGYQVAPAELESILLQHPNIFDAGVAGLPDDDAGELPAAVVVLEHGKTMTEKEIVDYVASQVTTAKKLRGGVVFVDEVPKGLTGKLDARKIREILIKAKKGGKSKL
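Biochemical qHTS of compounds, final roughly 60 µM downward over six points, against 10 nM purified firefly luciferase using Km concentrations of substrates (10 uM D-luciferin, 10 uM ATP) in Tris acetate pH 7.5 buffer; luminescence output.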
ELG1 repair inh: inhibitors of ELG1-dependent DNA repair in HEK293T cells; HEK293T ELG1-luciferase reporter, luminescence, 16 h; DNA damage induced by 5-fluorouridine; Potency, µM (titrated, usually from 46.1 µM), without a hit: at the highest dose activity change, negative = inhibition, usual class: inhibitors; hit rate 2.3% among 330,000; AID 504467; also: % is scaled to controls: 0 for no effect and ±100 for the full control effect; nearly all actives have a fitted effect of over 55% in size
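Step one: seed 2,000 cells per well. Step two: pin-transfer compound or DMSO alongside 5-fluorouridine. Step three: incubate 16 hr, 37 °C, 5% CO2. Step four: add ONE-Glo, wait 30 min, read luminescence.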
Rab9 promoter act: activates the Rab9 promoter; Huh7 Rab9 promoter-luciferase reporter, luminescence, 24 h; Potency, µM (highest dose often 9.22 µM), without a hit: at the top dose activation, negative = inhibition, usual class: activators; hit rate 2.8% among 320,000; also: % of control where 0% means no effect; nearly all actives have a fitted effect of over 60% in size
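Promoter activation is measured as luciferase luminescence in Huh7 cells stably transfected with a Rab9 promoter–luciferase construct, following 24 h compound exposure at 37 °C and 10 min reagent incubation at ambient temperature.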
NPC1 promoter act: activates the NPC1 promoter. Huh7 NPC1 promoter luciferase reporter, 24 h. Potency, µM (titrated, usually from 9.22 µM), inactives show at the highest dose activation, hits mostly activators. hit rate 2.4% among 320,000. AID 485313; also: % of control where 0% means no effect; nearly all actives have a fitted effect of over 60% in size
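Luciferase expression driven by the NPC1 promoter was measured in stably transfected Huh7 cells after a 24 h compound incubation, using a luciferase reagent and a luminescence read.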
* marks the source's active call; other numbers are inactive results; ? = inconclusive; nt = not tested or not shown; [ ] = remark or other dose. An excerpt weighted towards active compounds, which were near 9.3% of everything screened. Calls follow the shape of the dose curve; as a rule, active = well fitted curve in the direction sought with a large enough effect; inconclusive = small, poorly fitted or top-dose-only effect, or another doubt; inactive = no such curve, though single readings can be large; an effect the other way counts as inactive or inconclusive. Potency is read from the fitted curve at half-maximal effect.

SMILES | ELG1 genotoxic | SMN2 splice enh | FLuc modulator | ELG1 repair inh | Rab9 promoter act | NPC1 promoter act
COc1ccc(NCC(=O)N/N=C(\C)c2cc3ccccc3o2)cc1 | -3.1% | 1.9% | 16.9µM* | -11.2% | -2.6% | 8.8%
C=CCn1cccc(C(=O)Nc2ccc(C)cc2)c1=O | ? | nt | 10.7µM* | ? | 2.82µM* | 4.47µM*
CCN(CC)c1ccc(N=Cc2ccc(N(CC)CC)cc2O)cc1 | -16.3% | 24.4% | -11.2% | -18.9% | -2.0% | 5.9%
COc1ccc(-c2ccc(-c3cc(=O)oc4cc(OC)c(OC)c(OC)c34)cc2)cc1OC | -6.3% | nt | nt | 10.3µM* | nt | nt
N=C1SCC(=O)N1/N=C/c1ccccc1 | -19.8% | -33.1% | 5.36µM* | ? | 1.0% | -0.5%
Cn1c(CN2CCOCC2)nnc1SCC(=O)Nc1ccc2c(c1)OCCO2 | 6.7% | 8.91µM* | 1.3% | 18.8% | -2.7% | 15.9%
CC1=NOC(=O)/C1=C/c1ccc(-c2ccc(Cl)cc2)o1 | -13.4% | -15.6% | 8.49µM* | -12.6% | -3.8% | -2.6%
C/C(=N\Nc1nc(C(=O)O)cs1)c1ccccc1 | 2.6% | 21.8% | 16.9µM* | ? | 17.4% | 10.8%
CC1CCN(C(=O)CCCOc2cc(=O)n(C)c3ccccc23)CC1 | 18.4µM* | ? | -1.9% | ? | -5.5% | -2.8%
O=C(NCCNc1ccccc1[N+](=O)[O-])c1cc(F)c(F)cc1Cl | ? | nt | 19µM* | ? | ? | ?
O=C(Cn1cc[n+](Cc2ccccc2)c1)c1ccc([N+](=O)[O-])cc1 | -8.0% | -27.1% | -3.0% | 14.6µM* | 1.6% | -6.3%
O=C(/C=C/c1ccc(Cl)c([N+](=O)[O-])c1)Nc1cccnc1 | 7.4% | 6.0% | -11.4% | ? | -9.6% | -0.4%
COc1ccccc1N1CCN(C(=O)c2oc3ccccc3c2C)CC1 | -1.8% | 24.5% | -0.9% | 2.7% | -11.0% | -24.5%
O=C(NCc1ccco1)c1cc2ccccc2o1 | 7.8% | 8.7% | ? | ? | 1.5% | 11.1%
Cc1cccc(NC2=C(Cl)C(=O)OC2OC(C)C)c1 (stereo not given) | -1.4% | -13.5% | -1.7% | 1.8% | -5.5% | 0.0%
COc1ccc(C(=O)Nc2nnc(-c3ccccc3)s2)cc1 | 18.3µM* | nt | -12.4% | ? | 1.26µM* | 0.794µM*
Cn1cnc2cc(NC(=O)c3ccco3)ccc21 | 7.31µM* | 7.08µM* | 19µM* | ? | ? | 2.82µM*
CCOC(=O)c1sc(Nc2ccc(F)cc2)nc1C | 8.5% | 4.5% | -1.1% | 11.0% | 14.0% | 1.8%
COCc1ccc(-c2c(-c3ccc(OC)cc3)oc(=O)c3cc(OC)c(OC)cc23)cc1 | 17.1% | nt | nt | -8.5% | nt | nt
O=C(CSc1nnc(-c2ccncc2)n1Cc1ccco1)Nc1cccc(O)c1 | 0.1% | nt | -4.6% | -6.1% | -3.2% | -0.5%
Cc1ccccc1OCC(=O)N/N=C/c1c(C)nn(-c2ccccc2)c1Cl | -0.4% | 17.1% | ? | -9.3% | -7.7% | -6.2%
CCOc1ccc(S(=O)(=O)Nc2cc(SCC(=O)O)c(O)c3ccccc23)cc1 | -13.1% | nt | ? | ? | -18.5% | -13.8%
CCOC(=O)Cc1csc(N/N=C\c2cccc(Br)c2)n1 | -1.2% | -1.0% | ? | 20.8% | 7.3% | 11.2%
O=C(N/N=C/C1CC=CCC1)c1ccc(Cl)cc1O (stereo not given) | 2.5% | 25.7% | 19µM* | 8.8% | 3.0% | 2.4%
Cc1ccc(N2C(=O)c3n[nH]c(C)c3C2c2ccc(Cl)cc2)cc1 (stereo not given) | nt | ? | 9.53µM* | nt | nt | nt
SMILES | ELG1 genotoxic | SMN2 splice enh | FLuc modulator | ELG1 repair inh | Rab9 promoter act | NPC1 promoter act
COc1c(/C=N/NC(=O)[C@H]2C[C@@H]2c2ccccc2)c(CCN(C)C(C)=O)cc2c1OCO2 | -1.7% | nt | -14.5% | 13µM* | -2.0% | -3.9%
COc1ccnc(NCc2ccc(Cl)cc2)c1C#N | 10.6% | 17.2% | 1.1% | ? | 23.8% | 1.1%
O=C(Nc1ccc(F)cc1)Nc1csc2c1CCCC2 | nt | -9.1% | ? | nt | nt | nt
Cc1ccccc1S(=O)(=O)c1c(C)cc(C)n(C(C)C)c1=O | -6.1% | -16.2% | -1.2% | -2.0% | 3.1% | -0.9%
COc1cc(OC)cc(-c2cc3nc(C)c(CCC(=O)O)c(C)n3n2)c1 | -10.8% | -36.4% | 15.1µM* | ? | -13.7% | -15.3%
Cc1ccc(CNC(=O)CCCOc2cc(=O)n(C)c3ccccc23)o1 | ? | ? | -1.6% | ? | -0.2% | -10.4%
O=C(Nc1ccc2c(c1)CCC2)C1COc2ccccc2O1 (stereo not given) | 20.6µM* | 15.8µM* | 19µM* | ? | 2.51µM* | 3.98µM*
O=C(O)CNC(=O)C12CC3CC(CC(Cl)(C3)C1)C2 | 1.0% | 3.2% | -4.7% | 6.3% | 1.5% | -7.2%
O=C(CSc1ccc2ccccc2n1)N/N=C/c1ccc(O)cc1 | 2.1% | nt | ? | -8.5% | 2.2% | -2.3%
O=C(NC12CC3CC(CC(C3)C1)C2)N1CCC(n2nnc3ccccc32)CC1 | 1.5% | -19.4% | 1.7% | -13.6% | -1.3% | 2.9%
FC(F)(F)c1nnc(Nc2ccc(Cl)cc2)s1 | -7.0% | nt | -17.4% | 10.3µM* | -3.2% | 3.5%
CN(C)S(=O)(=O)c1ccc(NC(=O)/C=C/c2ccccc2Cl)cc1 | 1.4% | 9.3% | 21.3µM* | -10.9% | 7.8% | 4.1%
CC(C)c1cc(C(C)C)c(S(=O)(=O)NNC(=O)c2ccncc2)c(C(C)C)c1 | -0.4% | -7.9%[1.84 µM] | 11.5% | -6.5% | -5.4% | -0.1%
COC(=O)CCn1nnc(-c2cccs2)n1 | -0.5% | -6.9% | -0.5% | 18.1% | -4.3% | -2.3%
CS(=O)(=O)Nc1ccc(C2=NN(C(=O)c3ccccc3)C(c3cccs3)C2)cc1 (stereo not given) | -0.1% | nt | -2.0% | ? | 0.0% | -3.6%
COc1ccc(-c2[nH]nc3c2C2(C(=O)N(CC(=O)O)c4ccccc42)C(C#N)=C(N)O3)cc1OC (stereo not given) | -5.9% | -5.9% | 1.4% | -8.4% | -5.0% | -5.2%
O=C(O)c1cc(-c2ccco2)nc2cc3ccccc3cc12 | 10.0% | nt | 8.49µM* | ? | 22.3% | 15.8%
CCOC(=O)c1c(-c2ccccc2)csc1NC(=O)CSc1nnnn1C | -21.8% | -31.1% | -2.1% | 4.11µM* | 9.7% | 7.6%
COc1cc(NC(=O)c2ccc([N+](=O)[O-])o2)ccc1NC(=O)c1cccs1 | -0.3% | -27.7% | -5.4% | 14.0% | -28.1% | -27.8%
CCOc1ccccc1N1CSC2=C(C#N)C(c3c(OC)ccc4ccccc34)CC(=O)N2C1 (stereo not given) | -6.1% | 5.0% | 7.57µM* | -1.6% | 0.5% | 1.4%
Cc1nc2c(-c3ccccc3)c[nH]n2c(=O)c1Cc1ccccc1 | 1.4% | -60.0% | 26.9µM* | ? | ? | 7.9%
CCOc1ccc2oc(C(=O)N3CCN(Cc4ccccc4)CC3)c(C)c2c1 | -0.1% | nt | ? | -28.7% | 4.0% | 2.1%

Assay outcomes from PubChem BioAssay.
